Most compounds without a hit are left out; they make up all but 0.92% or so of the library.
MEP2 TOR yeast: modulators of MEP2-GFP levels in yeast, primary screen, S. cerevisiae, multiplex flow cytometry, MLPCN library. S. cerevisiae MEP2-GFP strain, 3 h; 100% = DMSO control level. hit rate 0.51% among 330,000. GFP response vs DMSO, % at 10 µM;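 active = GFP response versus DMSO above a set limit, roughly screen mean plus 3 SD, cut at about 180% in these data; inconclusive = fewer than 70 cells counted for a yeast strain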;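 note: median GFP fluorescence of the barcode-gated MEP2-GFP cells per well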
AGP1 TOR yeast: modulators of AGP1-GFP expression in yeast TOR pathway, primary screen, cell-based, multiplex flow cytometry, S. cerevisiae, MLPCN library | GFP response vs DMSO, % at 10 µM | 3 h; GFP as percent of DMSO wells | hit rate 0.02% among 320,000 | AID 2066, 2009;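 active = GFP response relative to DMSO above a set limit, near screen average plus 3 SD, cut at about 150% in these data; inconclusive = fewer than 70 cells counted for the yeast strain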;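 note: median GFP channel fluorescence of the gated AGP1 strain per well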
CIT2 TOR yeast: modulators of CIT2-GFP expression in yeast, primary screen, S. cerevisiae, GFP fusion, multiplex flow cytometry, MLPCN library | S. cerevisiae CIT2-GFP strain, 3 h; 100 means same as DMSO wells | GFP response vs DMSO, % at 10 µM | hit rate 0.065% among 320,000 | AID 2029, 2009;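 active = GFP response relative to DMSO above a set limit, near the screen mean plus 3 SD, cut at about 150% in these data; inconclusive = Fewer than 70 cells measured for a yeast strain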;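 note: ratio of well median GFP fluorescence to mean of DMSO wells on the plate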
RPL19A TOR yeast: RPL19A-GFP expression modulators in yeast, primary screen, cell-based, S. cerevisiae, multiplex flow cytometry, MLPCN. hit rate 0.3% among 330,000. S. cerevisiae RPL19A-GFP strain, 3 h; hits give low values. percent response vs DMSO, % at 10 µM. AID 2025, 2009;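 active = percent response vs DMSO below 50%; inconclusive = fewer than 70 events counted for the yeast strain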;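 note: median channel GFP fluorescence of the barcoded RPL19A-GFP strain; ratio of sample median GFP to plate DMSO average so 100% = DMSO; lower means less RPL19A-GFP as with rapamycin TOR inhibition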
LAP4 TOR yeast: modulators of LAP4-GFP expression in yeast, primary screen, S. cerevisiae, multiplex flow cytometry, MLPCN library | GFP response vs DMSO, % at 10 µM | 3 h; median GFP as percent of DMSO wells | hit rate 0.34% among 320,000;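 active = GFP response vs DMSO above a set limit, about the screen mean plus 3 SD, cut at about 150% in these data; inconclusive = under 70 cell events counted for the yeast strain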
* marks the source's active call; other numbers are inactive results; ? = inconclusive; · = not tested or not shown; + = active, no number; [ ] = remark or other dose.

SMILES	MEP2 TOR yeast	AGP1 TOR yeast	CIT2 TOR yeast	RPL19A TOR yeast	LAP4 TOR yeast
O=S(=O)(Nc1nc2ccccc2nc1Cl)c1ccc2ccccc2c1	185*	87	88	105	122
O=c1ccc(-c2ccccc2)nn1Cc1ccc(F)cc1	860*[may fluoresce violet]	19	?	30*[may fluoresce violet]	92
Cc1nc(Nc2cnc(/C=C/c3cc(C(=O)Nc4cccc(C(F)(F)F)c4)ccc3C)cn2)cc(N2CCNCC2)n1	198*[may fluoresce violet]	12	?	45*[may fluoresce violet]	107
NS(=O)(=O)c1ccc(N/N=C/c2cn(-c3ccccc3)nc2-c2cccs2)c([N+](=O)[O-])c1	221*[may fluoresce violet]	?	?	19*[may fluoresce violet]	61
CCCCNc1c(-c2ccc(SC3CCCCC3)cc2)nc2ccccn12	91	84	72	88	149
COC(=O)c1ccccc1-c1ccc(/C=N/NC(=O)c2cc3ccccc3o2)o1	88	91	87	98	92
COc1ccc(C(C(=O)NC(C)(C)C)N(C(=O)CCC(=O)Nc2cc(C)on2)c2ccc3c(c2)OCCO3)cc1 (stereo unspecified)	105	110	108	106	103
COc1cc2[nH]c3c(Cl)ncnc3c2cc1OC	128	105	107	110	109
C/C(=N\NC(=O)CN1CCN(Cc2ccccc2)CC1)c1cccs1	101	103	100	100	110
CCOc1ccc(/C=C/C(=O)c2cc(Br)ccc(=O)c2O)cc1	94	84	91	96	102
Cc1ccc(CCNC(=O)CCS(=O)(=O)c2ccc3c(c2)oc(=O)n3C)cc1	207*[may fluoresce violet]	?	?	52	91
O=S(=O)(Nc1c(O)ccc2ccccc12)c1ccc(F)cc1	108	114	104	98	119
O=C(O)Cc1ccc2c(c1)N(S(=O)(=O)c1cccs1)CC(C(=O)O)O2 (stereo unspecified)	109	120	161*[may fluoresce green]	94	106
CC(OC(=O)C1CCN(c2ccc(C(F)(F)F)cn2)CC1)C(=O)Nc1cccc([N+](=O)[O-])c1 (stereo unspecified)	110	110	107	98	111
Cc1nc(N2CCC(C)CC2)c2oc3ccccc3c2n1	252*[may fluoresce violet]	·	?	49*[may fluoresce violet]	98
Cc1ccc(N(C(=O)c2snc(C(N)=O)c2N)C(C(=O)NCc2ccccc2)c2ccncc2)c(C)c1 (stereo unspecified)	210*[may fluoresce violet]	?	?	38*[may fluoresce violet]	58
COC(=O)C1=C(C)NC(C)=C(C(=O)OC)C1c1ccc(OC(=O)c2oc3ccccc3c2C)c(OC)c1	156	100	157*	106	115
CC(C)(C)C(=O)/C=c1\[nH]c(=O)/c(=C\c2ccccc2F)s1	215*[may fluoresce violet]	17	?	91	84
CCCCc1ccc(/C=C2\C(=O)c3ccccc3C(O)=C2C(=O)OCC)cc1	115	81	91	99	163*
COc1ccc(N2CCN(C(=O)C3CCN(S(=O)(=O)c4ccccc4)CC3)CC2)cc1	+[may fluoresce green]	249*[may fluoresce green]	896*[may fluoresce green]	270	+[may fluoresce green]
Cc1ccc(/C=C2\SC(=S)N(CCC(=O)NNC(=O)c3cccc(O)c3)C2=O)cc1	151	14	?	21*[may fluoresce violet]	79
CC1(C)C2CCC1(CS(=O)(=O)Nc1ccccc1)C(=O)C2 (stereo unspecified)	108	103	100	102	100
N#Cc1ccc(N/N=C/c2cn(-c3ccccc3)nc2-c2ccccc2)c([N+](=O)[O-])c1	106	102	108	105	92
COc1ccc2[nH]c3ccccc3c2c1	105	99	113	101	105
Cn1nccc1C(=O)Oc1ccc(/C=N/NC(=O)c2ccccc2O)cc1	101	96	102	104	88
CC(/C=N\NC(=O)CN1CCN(S(=O)(=O)c2ccc(C)cc2)CC1)=C\c1ccccc1	99	100	104	102	96
S=c1[nH]nc(-c2ccco2)n1/N=C/C(Cl)=C/c1ccccc1	111	89	94	90	167*
COc1ccc(N(C(=O)c2ccc(S(=O)(=O)N3CCCC3)cc2)C2C=CS(=O)(=O)C2)cc1 (stereo unspecified)	115	114	106	103	122
Cc1oc2ccccc2c1-c1cn2c(n1)SCC2	?	?	?	11*[may fluoresce violet]	95
CCOc1ccc(-c2nnc(-c3ccc(OC)cc3)o2)cc1	92	88	78	102	95

Compound activity from PubChem BioAssay.
